Laboratory results reported in PubChem BioAssay AID1159580 (chemical genetic matrix, 2015).
Out of some 5,500 compounds screened, about 2,000 (36%) were called active. Another 18% or so got no clear call; they are omitted. No stated cut-off is given here; in the data, active means normalized growth mostly below about 0.91 (no sharp cut-off); inconclusive means no clear call, values can overlap the other calls; inactive means mostly above about 0.92. The list shows a part of the results.

Assay: chemical genetic growth profiling, strain panel (AID 1159580);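 further: tested at 20 µM; growth read once vehicle control cultures reached saturation at 30 °C; 1 = growth at the plate median or of vehicle wells; lower values mean less growth of the strain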
Conditions: S. cerevisiae deletion strains, growth OD

Measured: normalized growth

C#C[C@@H]1CC2C3CCC4=C[C@@H](OC(C)=O)CCC4C3CC[C@]2(C)[C@H]1OC(C)=O (stereo partly drawn)
inactive: locus YHR030C, strain SLT2, hits give low values 1 | locus YHR079C, strain IRE1, hits give low values 0.929 | locus YJL095W, strain BCK1, hits give low values 0.951 | locus YJR066W, strain TOR1, hits give low values 0.947 | locus YLR113W, strain HOG1, hits give low values 0.912 | locus YNL183C, strain NPR1, hits give low values 0.903 | locus YOR231W, strain MKK1, hits give low values 0.946 | locus YPL256C, strain CLN2, hits give low values 0.936
